Test results taken from PubChem BioAssay AID489025 (Southern Research Specialized Biocontainment Screening …, 2010).
The whole screen tested about 2,300 compounds, of which about 790 (34%) were called active. The rule behind the calls is not given here. The list shows a part of the results. Entries with a potency or affinity are not part of this list.

Experiment: THP-1 cell cytotoxicity, dose response, cytotoxicity control for non-replicating M. tuberculosis project (AID 489025)
Details: THP-1 cell viability; series mostly up to 40 µM; viability: at the top concentration

Row | SMILES | viability
1 | CC(C)N=C1SC(CC(=O)Nc2ccccc2)C(=O)N1C(C)C (stereo unspecified) | 85.1% (inactive)
2 | CC(C)(C)c1ccc(C(=O)N2CCCC2)s1 | 90.3% (inactive)
3 | CC1(C)OC(c2ccccc2)=C/C(=C\C=N\NC(=O)c2ccncc2)O1 | 75.6% (inactive)
4 | Cc1ccc(NC(=O)CCSc2nnc(-c3ccco3)o2)cc1 | 104% (inactive)
5 | O=C1/C(=C/c2ccco2)CCC1C1CCCC1 (stereo unspecified) | 98% (inactive)
6 | COc1ccc(CC(=O)Nc2nccs2)cc1OC | 105% (inactive)
7 | O=C(Oc1ccc(/C=N/O)cc1)c1ccccc1Cl | 115% (inactive)
8 | N/C(=N\OC(=O)c1cccc2ccccc12)c1cccnc1 | 121% (inactive)
9 | N/N=C(/Cc1nc2ccccc2[nH]1)c1ccc([N+](=O)[O-])cc1 | 104% (inactive)
10 | Cc1ccc(-c2nnc(Cc3ccc([N+](=O)[O-])cc3)o2)cc1 | 95.5% (inactive)
11 | O=[N+]([O-])c1ccc2nc(SCc3cn4ccccc4n3)[nH]c2c1 | 123% (inactive)
12 | O=C(Nc1nc2ccccc2[nH]1)c1cccc([N+](=O)[O-])c1 | 106% (inactive)
13 | Cc1ccc2cc3c(nc2c1)OCC3 | 108% (inactive)
14 | Fc1ccc(N2CCN(Cc3nnc(-c4ccccc4)o3)CC2)cc1 | 105% (inactive)
15 | O=C1CCCCC1Sc1nnc(-c2ccc3c(c2)OCO3)o1 (stereo unspecified) | 107% (inactive)
16 | O=C(COC(=O)c1ccccc1Cl)NCCC1=CCCCC1 | 93.1% (inactive)
17 | Cc1ccc2c(C)ccc(O)c2n1 | 123% (inactive)
18 | CN1C(=O)CC(N2CCC(c3nc4ccccc4s3)CC2)C1=O (stereo unspecified) | 97.2% (inactive)
19 | FC(F)(F)c1ccc(NCCc2ccccc2)nc1 | 98% (inactive)
20 | CN(C)/C=C1/C(=O)N(c2ccc([N+](=O)[O-])cc2)N=C1c1ccccc1 | 101% (inactive)
21 | Cc1cc(C)n2nc(N)c(N=Nc3ccccc3)c2n1 | 95.3% (inactive)

Row | SMILES | viability
22 | S=C1CN=C(c2ccccc2)c2cc(Cl)ccc2N1 | 90.6% (inactive)
23 | CC(C)c1ccc(N2C(=O)CC(Sc3ncn[nH]3)C2=O)cc1 (stereo unspecified) | 98.1% (inactive)
24 | CCOC(=O)COn1c2c(c3c4no[n+]([O-])c4ccc31)CCCC2 | 123% (inactive)
25 | CN(C)CCNc1c2c(c(C#N)c3nc4ccccc4n13)CCCC2 | 99.4% (inactive)
26 | CC1=NN(c2ccccc2)C(=O)C1C(=O)c1ccccc1 (stereo unspecified) | 76.9% (inactive)
27 | Oc1ccccc1CN1CCCC(N2CCN(c3cccc(C(F)(F)F)c3)CC2)C1 (stereo unspecified) | 73.8% (inactive)
28 | N=C1/C(=C/c2ccc(OC(=O)c3ccco3)cc2)C(=O)N=C2SC=CN12 | 108% (inactive)
29 | CCc1ccc(C2=C/C(=C/c3cccnc3)C(=O)O2)cc1 | 126% (inactive)
30 | Cc1ccc(OCC(=O)OCc2c(C)noc2C)cc1C | 123% (inactive)
31 | CCOc1ccc(NC(=O)COc2ccc3c(c2)OCO3)cc1 | 103% (inactive)
32 | O=C(COC(=O)c1ccccc1Br)Nc1ccccc1F | 107% (inactive)
33 | O=C(CCNc1ccc(Cl)cc1)c1cccs1 | 102% (inactive)
34 | Cc1occc1-c1nnc(-c2cc([N+](=O)[O-])cc([N+](=O)[O-])c2)o1 | 97.4% (inactive)
35 | Cc1cc(NC(=O)c2cc([N+](=O)[O-])cc([N+](=O)[O-])c2)no1 | 111% (inactive)
36 | CCOC(=O)c1ccc(N=C(CC)c2c(O)n(C)c(=O)n(C)c2=O)cc1 | 86.7% (inactive)
37 | O=C1OC(/C(=C\Nc2cc(Cl)ccc2O)[N+](=O)[O-])c2ccccc21 (stereo unspecified) | 81.6% (inactive)
38 | CS(=O)(=O)Cc1nc2ccccc2oc1=O | 100% (inactive)
39 | COc1cccc2cc(-c3nc4ccccc4o3)c(=O)oc12 | 97.5% (inactive)
40 | O=C(OCC(=O)N1CCCC1)c1cc(Br)ccc1Cl | 121% (inactive)
41 | CC12CC3CC(C)(C1)CC(C(=O)N1CCCC1)(C3)C2 | 84.4% (inactive)
42 | OC(COc1ccccc1Cl)CN1CCN(CC(O)COc2ccccc2Cl)CC1 (stereo unspecified) | 87.5% (inactive)

Row | SMILES | viability
43 | CCOc1ccc(Cn2c(=O)oc3ccccc32)cc1 | 113% (inactive)
44 | O=C(COc1ccccc1)NCCSCc1ccc(Cl)cc1 | 90.7% (inactive)
45 | OC(COc1ccc2ccccc2c1Br)Cn1ccnc1 (stereo unspecified) | 74.6% (inactive)
46 | CCOC(=O)COc1ccc2c(c1)c(C(C)=O)c(C)n2Cc1ccccc1 | 90% (inactive)
47 | O=C(OCC#CCSc1nnc(-c2ccncc2)o1)c1cccs1 | 113% (inactive)
48 | COc1ccc(COc2cccc(C=O)c2)cc1 | 80.7% (inactive)
49 | CCCCn1c(=O)c(C(=O)Nc2nnc(C(C)C)s2)c(O)c2ccccc21 | 73.7% (inactive)
50 | CCOC(=O)Cc1csc(NC(=O)COc2ccc3c(c2)CCC3)n1 | 92.2% (inactive)
51 | CCCNC(=O)N1CCC(c2ccc3c(c2)OCO3)CC1 | 89.1% (inactive)
52 | CCOC(=O)C1CCCc2c1[nH]c1c(C(N)=O)cccc21 (stereo unspecified) | 96.1% (inactive)
53 | O=C(OCC#CCSc1nc2ccccc2o1)c1ccco1 | 98.9% (inactive)
54 | O=C(COC(=O)c1cc(Cl)ccc1O)c1ccc2c(c1)OCO2 | 121% (inactive)
55 | C/C(=N\O)c1cc(Cl)ccc1O | 87.7% (inactive)
56 | CCOC(=O)COc1ccc2c(=O)cc(-c3ccccc3)oc2c1 | 110% (inactive)
57 | CN(C)c1ccc(/C=C2\N=C(C(C)(C)C)OC2=O)cc1 | 120% (inactive)
58 | O=C(OCc1cccc([N+](=O)[O-])c1)c1ccc2ccccc2n1 | 106% (inactive)
59 | O=c1c2c([N+](=O)[O-])cc([N+](=O)[O-])cc2nc2ccccn12 | 99.5% (inactive)
60 | CSc1ccc(CNc2ncc(-c3cccc([N+](=O)[O-])c3)n2C)cc1 | 81.1% (inactive)
61 | N[C@@H](Cc1ccccc1)c1nnc(SC/C=C/c2ccccc2)o1 | 112% (inactive)
